Assay results taken from PubChem BioAssay.
Unmarked numbers belong to inactive results.

Assay: resazurin metabolic signal in A549 cells – cell-based, resazurin fluorescence, 24 h, PK04 Diversity Set, profiling panel (AID 1171); further: test concentration not given here
Details: A549 viability, higher = more signal, called active from +8 up or from −8 down
Work on `COC(=O)[C@@]1(Cc2ccc(OC)cc2)[C@H]2c3cc(C(=O)N4CCCC4)n(CCc4ccccn4)c3C[C@H]2CN1C(=O)c1ccccc1` yielded a z-score of -0.201. In the case of `CC(=O)N1Cc2ccccc2C[C@@]2(N=C(c3ccc(OCCCO)cc3)O[C@H]2c2ccccc2)C1=O`, the z-score was -2.8. With `CC(C)NC(=O)[C@@]1(c2ccc([N+](=O)[O-])cc2)CC(=O)N(C(C)C)[C@@H]1c1ccc(CO)cc1` the z-score was -1.1. In the case of `CC(C)C(O)C1C=CC2C(=O)N(C)C(=O)C2N1N1CCCCC1` (stereo not given), the z-score was -0.153. With `CCCC[C@@H]1C[C@H]1[C@@H](NC(=O)c1ccccc1)c1ccccc1` the z-score was -0.324. In the case of `CCN(CC)c1ccc(N2CC=CC34O[C@@H]5/C=C\CCCOC(=O)C5[C@H]3C(=O)N(CCCO)[C@@H]4C2=O)cc1` (stereo not given in full), the z-score was 0.876. `COc1ccc(C(O)C2C=CC3C(=O)N(c4ccccc4)C(=O)C3N2Nc2ccccc2)c2ccccc12` (stereo not given) gave a z-score of -0.301. In the case of `O=[N+]([O-])c1ccc(C[n+]2ccc(CCCO)cc2)o1`, the z-score was -0.77. Work on `C[N+](C)(C)CCCCNC(=O)[C@H]1C[C@H]2C(=O)N3CCC[C@H]3C(=O)N2[C@H]1c1ccc(O)cc1` yielded a z-score of 0.0558. `COCCOC(=O)N1C(=O)[C@@]2(c3ccccc31)[C@H](C(=O)N1CCCCCCC1)[C@H]1C(=O)O[C@H](c3ccccc3)[C@H](c3ccccc3)N1[C@@H]2c1ccccc1OCCO` showed a z-score of -0.467. Work on `C=CCC(OC(C)=O)[C@@H]1[C@@H](N(Cc2ccc(-c3ccccc3)cc2)C(=O)c2ccc(C)cc2)c2cc(OCCCO)ccc2N1C(=O)Cc1ccc(OC)cc1` (stereo not given in full) yielded a z-score of 0.267. `COC(=O)[C@@]1(Cc2ccc(OC)cc2)[C@H]2c3cc(C(=O)N4CCCC4)n(C[C@H](O)CO)c3C[C@H]2CN1C(=O)c1ccccc1` gave a z-score of 0.336. In the case of `O=C1O[C@H](c2ccccc2)[C@H](c2ccccc2)N2[C@H]1[C@@H](C(=O)NC[C@H](O)c1ccccc1)[C@]1(C(=O)Nc3ccc(C#CC4=CCCCC4)cc31)[C@H]2c1ccc(O)cc1`, the z-score was 0.237. Compound `COc1ccc([Si](C)(C)[C@@H]2[C@@H](CCO)O[C@]3(C(=O)N(Cc4ccccc4)c4ccc(N(C=O)c5ccccc5)cc43)[C@H]2C)cc1` has a z-score of -2.31. `COc1cc(NN2C(C(O)c3ccccc3)C=CC3C(=O)N(c4ccccc4)C(=O)C32)cc(OC)c1OC` (stereo not given) gave a z-score of -0.381. Compound `CN(C)CCCCNC(=O)[C@@H]1C[C@@H]2C(=O)N[C@@H](CCCCN)C(=O)N2[C@@H]1c1cccc(OCCO)c1` has a z-score of -0.391. With `COc1c(C)cc(-c2cc3c(c(-c4ccccc4)n2)[Si](C(C)C)(C(C)C)O[C@H]3c2ccccc2)cc1C` the z-score was -0.0824. In the case of `[N-]=[N+]=NCc1ccccc1C[C@]1(C(=O)NCc2ccccc2)COC(c2ccc(OCCCO)cc2)=N1`, the z-score was -1.42. With `C=CCOC(=O)[C@@H]1[C@H]2C(=O)O[C@H](c3ccccc3)[C@H](c3ccccc3)N2[C@H](c2ccc(OCCOC(=O)[C@H]3C[C@H]4C(=O)N[C@@H](CCCC[N+](C)(C)C)C(=O)N4[C@H]3c3cccc(OCCO)c3)cc2)[C@@]12C(=O)Nc1ccc(I)cc12` the z-score was -0.166. Work on `O=C1OCC=C[C@H]2OC34C=CCN(c5ccc(Cl)cc5)C(=O)[C@H]3N(CCCO)C(=O)[C@@H]4[C@@H]12` (stereo not given in full) yielded a z-score of -0.875. `O=c1cccc(-c2ccccc2)o1` showed a z-score of 0.299. With `C=C(COC)C(=O)CC[C@H](OC(=O)c1cccnc1)c1ccccc1OCCO` the z-score was 0.138. In the case of `CCCCCN1CC=CC23O[C@@H]4C=CCCOC(=O)C4[C@H]2C(=O)N(CCCO)[C@@H]3C1=O` (stereo not given in full), the z-score was -0.0645. `CCN(CC)c1ccc(N2CC=CC34O[C@@H]5C=CCOC(=O)[C@@H]5[C@H]3C(=O)N(CCCCCO)[C@@H]4C2=O)cc1` (stereo not given in full) showed a z-score of -0.0833. For `C#C[C@H]1Oc2ccccc2S(=O)(=O)N2CCC[C@@H]12`, the z-score was -0.424. `O=C1C2C=CC(C(O)c3ccc(B(O)O)cc3)N(Nc3ccc([N+](=O)[O-])cc3)C2C(=O)N1c1ccccc1` (stereo not given) showed a z-score of 0.0312. In the case of `O=C1OCCC/C=C\[C@H]2OC34C=CCN(CCN5CCOCC5)C(=O)[C@H]3N(CCO)C(=O)[C@@H]4C12` (stereo not given in full), the z-score was -1.99. Compound `CC(=O)n1cc(C(O)C2C=CC3C(=O)N(c4ccccc4)C(=O)C3N2Nc2ccc(C#N)cc2)c2ccccc21` (stereo not given) has a z-score of 1.52. Compound `COc1ccc(C(=O)Nc2cccc(CN3C(=O)[C@@]4(O[C@@H](CCn5cc([C@H](O)c6ccccc6)nn5)[C@H]([Si](C)(C)c5ccc(OC)cc5)[C@H]4C)c4ccccc43)c2)cc1` has a z-score of -1.88. Compound `COC(=O)[C@@]1(Cc2ccc(F)cc2)[C@H]2c3cc(C(=O)N4CCCC4)n(CCc4ccc(OC)c(Br)c4)c3C[C@H]2CN1C(=O)c1ccccc1` has a z-score of -2.3. In the case of `CC(C)N1C(=O)c2ccccc2[C@](C)(C(=O)NC2CC2)[C@@H]1c1ccc(CO)cc1`, the z-score was 0.688. In the case of `CCCNC(=O)[C@@]1(C)c2ccccc2C(=O)N(Cc2ccc(OC(F)(F)F)cc2)[C@H]1c1ccc(CO)cc1`, the z-score was -0.658. Work on `C=CCC(OC(C)=O)[C@@H]1[C@@H](N(Cc2ccc(-c3cccc(C(F)(F)F)c3)o2)C(=O)Cc2ccc(OC)cc2)c2cc(OCCCO)ccc2N1C(=O)Cc1ccc(OC)cc1` (stereo not given in full) yielded a z-score of 0.139. `COC(=O)[C@@]1(Cc2ccccc2)[C@H]2c3cc(C(=O)N(C)C)n(Cc4cc(F)c(F)c(F)c4)c3C[C@H]2CN1C(=O)c1ccccc1` showed a z-score of -0.0085. `C=C(C)[C@@H]1CC=C(C(O)C2C=CC3C(=O)N(Cc4ccccc4)C(=O)C3N2n2cnnc2)CC1` (stereo not given in full) showed a z-score of 0.159.
